Results taken from PubChem BioAssay AID1159580 (chemical genetic matrix, 2015).
About 2,000 (36%) of roughly 5,500 compounds were called active. Another 18% or so got no clear call; they are omitted. The list shows a part of the results. A number with no mark means an inactive call. Cut-off read from the data, not from the text of the source: active = normalized growth mostly below about 0.91 (no sharp cut-off); inconclusive = no clear call, values can overlap the other calls; inactive = mostly above about 0.92.

Test: chemical genetic growth profiling, strain panel (AID 1159580);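 note: tested at 20 µM; growth read once vehicle control cultures reached saturation at 30 °C; 1 = growth at the plate median or of vehicle wells; lower values mean less growth of the strain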
Conditions: growth OD

Which normalized growth (S. cerevisiae deletion strains, locus YJR066W, strain TOR1, hits give low values) does the source give for CN(Cc1cnc2nc(N)nc(N)c2n1)c1ccc(C(=O)NC(CCC(=O)O)C(=O)O)cc1 (stereo unspecified) here?
Its normalized growth is 0.0866 (active).

What about the normalized growth (S. cerevisiae deletion strains, locus YKL009W, strain mrt4, hits give low values) of the same molecule?
The normalized growth was 0.527 (active).

And the normalized growth (S. cerevisiae deletion strains, locus YKL068W, hits give low values)?
The normalized growth was 0.513 (active).

And the normalized growth (S. cerevisiae deletion strains, locus YKL085W, strain MDH1 (second series), hits give low values)?
Its normalized growth is 0.311 (active).

What about the normalized growth (S. cerevisiae deletion strains, locus YKL085W, strain MDH1, hits give low values) of the same molecule?
The normalized growth was 0.311 (active).

And the normalized growth (S. cerevisiae deletion strains, locus YKL160W, strain elf1, hits give low values)?
The normalized growth was 0.94.

What about the normalized growth (S. cerevisiae deletion strains, locus YKR001C, strain vps1, hits give low values) of the same molecule?
Its normalized growth is 0.953.

And the normalized growth (S. cerevisiae deletion strains, locus YKR026C, strain gcn3, hits give low values)?
The normalized growth was 0.934.

What about the normalized growth (S. cerevisiae deletion strains, locus YKR091W, strain srl3, hits give low values) of the same molecule?
Its normalized growth is 0.94.

And the normalized growth (S. cerevisiae deletion strains, locus YLL001W, strain dnm1, hits give low values)?
The normalized growth was 0.873 (active).

And the normalized growth (S. cerevisiae deletion strains, locus YLL026W, hits give low values)?
The normalized growth was 0.935.

What about the normalized growth (S. cerevisiae deletion strains, locus YLL041C, strain sdh2, hits give low values) of the same molecule?
Its normalized growth is 0.955.

And the normalized growth (S. cerevisiae deletion strains, locus YLR027C, strain aat2, hits give low values)?
Its normalized growth is 0.94.

What about the normalized growth (S. cerevisiae deletion strains, locus YLR039C, strain RIC1, hits give low values) of the same molecule?
Its normalized growth is 0.909.

What about the normalized growth (S. cerevisiae deletion strains, locus YLR058C, strain SHM2, hits give low values) of the same molecule?
The normalized growth was 0.99.

And the normalized growth (S. cerevisiae deletion strains, locus YLR102C, strain apc9, hits give low values)?
The normalized growth was 0.993.

And the normalized growth (S. cerevisiae deletion strains, locus YLR113W, strain HOG1, hits give low values)?
Its normalized growth is 0.247 (active).

What about the normalized growth (S. cerevisiae deletion strains, locus YLR221C, strain rsa3, hits give low values) of the same molecule?
Its normalized growth is 0.816 (active).

And the normalized growth (S. cerevisiae deletion strains, locus YLR258W, strain gsy2, hits give low values)?
Its normalized growth is 0.923.

And the normalized growth (S. cerevisiae deletion strains, locus YLR262C, strain YPT6 (second series), hits give low values)?
Its normalized growth is 0.952.

And the normalized growth (S. cerevisiae deletion strains, locus YLR262C, strain YPT6, hits give low values)?
The normalized growth was 0.958.

What about the normalized growth (S. cerevisiae deletion strains, locus YLR268W, strain sec22, hits give low values) of the same molecule?
Its normalized growth is 0.984.

And the normalized growth (S. cerevisiae deletion strains, locus YLR320W, strain mms22, hits give low values)?
The normalized growth was 0.789 (active).

And the normalized growth (S. cerevisiae deletion strains, locus YLR330W, strain CHS5, hits give low values)?
Its normalized growth is 0.973.

What about the normalized growth (S. cerevisiae deletion strains, locus YLR342W, strain FKS1 (second series), hits give low values) of the same molecule?
Its normalized growth is 1.01.

And the normalized growth (S. cerevisiae deletion strains, locus YLR342W, strain FKS1, hits give low values)?
Its normalized growth is 0.928.

And the normalized growth (S. cerevisiae deletion strains, locus YLR357W, strain rsc2, hits give low values)?
Its normalized growth is 0.943.

What about the normalized growth (S. cerevisiae deletion strains, locus YLR370C, strain arc18, hits give low values) of the same molecule?
The normalized growth was 0.877 (active).

What about the normalized growth (S. cerevisiae deletion strains, locus YLR371W, strain rom2, hits give low values) of the same molecule?
The normalized growth was 1.01.

And the normalized growth (S. cerevisiae deletion strains, locus YLR384C, strain iki3, hits give low values)?
The normalized growth was 0.88 (active).

And the normalized growth (S. cerevisiae deletion strains, locus YLR418C, strain cdc73, hits give low values)?
Its normalized growth is 0.96.

What about the normalized growth (S. cerevisiae deletion strains, locus YML016C, strain PPZ1, hits give low values) of the same molecule?
Its normalized growth is 1.01.

What about the normalized growth (S. cerevisiae deletion strains, locus YML032C, strain rad52, hits give low values) of the same molecule?
Its normalized growth is 0.986.

And the normalized growth (S. cerevisiae deletion strains, locus YML120C, strain ndi1, hits give low values)?
Its normalized growth is 0.813 (active).

What about the normalized growth (S. cerevisiae deletion strains, locus YML124C, strain tub3, hits give low values) of the same molecule?
The normalized growth was 0.974.

And the normalized growth (S. cerevisiae deletion strains, locus YMR058W, strain fet3, hits give low values)?
Its normalized growth is 0.893 (active).

What about the normalized growth (S. cerevisiae deletion strains, locus YMR078C, strain ctf18, hits give low values) of the same molecule?
The normalized growth was 0.986.

What about the normalized growth (S. cerevisiae deletion strains, locus YMR125W, strain sto1, hits give low values) of the same molecule?
Its normalized growth is 0.95.

What about the normalized growth (S. cerevisiae deletion strains, locus YMR129W, hits give low values) of the same molecule?
The normalized growth was 0.948.

And the normalized growth (S. cerevisiae deletion strains, locus YMR205C, strain PFK2, hits give low values)?
Its normalized growth is 0.948.

What about the normalized growth (S. cerevisiae deletion strains, locus YMR223W, strain ubp8, hits give low values) of the same molecule?
The normalized growth was 0.953.

What about the normalized growth (S. cerevisiae deletion strains, locus YMR231W, strain pep5, hits give low values) of the same molecule?
The normalized growth was 0.923 (active).

And the normalized growth (S. cerevisiae deletion strains, locus YMR263W, strain SAP30, hits give low values)?
The normalized growth was 0.987.

What about the normalized growth (S. cerevisiae deletion strains, locus YMR307W, strain GAS1, hits give low values) of the same molecule?
Its normalized growth is 1.02.

And the normalized growth (S. cerevisiae deletion strains, locus YNL067W, strain RPL9B, hits give low values)?
Its normalized growth is 0.963.

And the normalized growth (S. cerevisiae deletion strains, locus YNL071W, strain lat1, hits give low values)?
The normalized growth was 0.961.

And the normalized growth (S. cerevisiae deletion strains, locus YNL153C, strain GIM3, hits give low values)?
The normalized growth was 0.974.

And the normalized growth (S. cerevisiae deletion strains, locus YNL175C, strain NOP13, hits give low values)?
The normalized growth was 0.975.

And the normalized growth (S. cerevisiae deletion strains, locus YNL183C, strain NPR1, hits give low values)?
The normalized growth was 0.112 (active).

What about the normalized growth (S. cerevisiae deletion strains, locus YNL197C, strain WHI3, hits give low values) of the same molecule?
The normalized growth was 0.976.

And the normalized growth (S. cerevisiae deletion strains, locus YNL209W, strain ssb2, hits give low values)?
The normalized growth was 0.913 (active).

And the normalized growth (S. cerevisiae deletion strains, locus YNL224C, strain SQS1, hits give low values)?
The normalized growth was 0.977.

What about the normalized growth (S. cerevisiae deletion strains, locus YNL233W, strain BNI4, hits give low values) of the same molecule?
Its normalized growth is 0.98.

And the normalized growth (S. cerevisiae deletion strains, locus YNL248C, strain rpa49, hits give low values)?
Its normalized growth is 0.925.

And the normalized growth (S. cerevisiae deletion strains, locus YNL250W, strain rad50, hits give low values)?
The normalized growth was 0.195 (active).

And the normalized growth (S. cerevisiae deletion strains, locus YNL271C, strain bni1, hits give low values)?
The normalized growth was 0.291 (active).

And the normalized growth (S. cerevisiae deletion strains, locus YNL298W, strain CLA4, hits give low values)?
Its normalized growth is 0.385 (active).

And the normalized growth (S. cerevisiae deletion strains, locus YNL307C, strain MCK1, hits give low values)?
Its normalized growth is 1.01.

And the normalized growth (S. cerevisiae deletion strains, locus YNL322C, strain KRE1 (second series), hits give low values)?
Its normalized growth is 0.512 (active).

What about the normalized growth (S. cerevisiae deletion strains, locus YNL322C, strain KRE1, hits give low values) of the same molecule?
Its normalized growth is 0.971.

What about the normalized growth (S. cerevisiae deletion strains, locus YNR049C, strain mso1, hits give low values) of the same molecule?
Its normalized growth is 0.921.

And the normalized growth (S. cerevisiae deletion strains, locus YNR052C, strain pop2, hits give low values)?
Its normalized growth is 0.951.

What about the normalized growth (S. cerevisiae deletion strains, locus YOL012C, strain htz1) of the same molecule?
The normalized growth was 1.38.

What about the normalized growth (S. cerevisiae deletion strains, locus YOL147C, strain pex11, hits give low values) of the same molecule?
The normalized growth was 0.982.

What about the normalized growth (S. cerevisiae deletion strains, locus YOR001W, strain rrp6, hits give low values) of the same molecule?
The normalized growth was 0.929.

And the normalized growth (S. cerevisiae deletion strains, locus YOR061W, strain CKA2, hits give low values)?
The normalized growth was 0.99.

What about the normalized growth (S. cerevisiae deletion strains, locus YOR069W, strain VPS5, hits give low values) of the same molecule?
Its normalized growth is 0.987.

What about the normalized growth (S. cerevisiae deletion strains, locus YOR070C, strain gyp1, hits give low values) of the same molecule?
The normalized growth was 0.934.

And the normalized growth (S. cerevisiae deletion strains, locus YOR080W, strain dia2, hits give low values)?
Its normalized growth is 0.902 (active).

And the normalized growth (S. cerevisiae deletion strains, locus YOR083W, strain WHI5 (second series), hits give low values)?
The normalized growth was 0.984.

And the normalized growth (S. cerevisiae deletion strains, locus YOR083W, strain WHI5, hits give low values)?
Its normalized growth is 0.908.

And the normalized growth (S. cerevisiae deletion strains, locus YOR106W, strain vam3, hits give low values)?
Its normalized growth is 0.801 (active).

And the normalized growth (S. cerevisiae deletion strains, locus YOR136W, strain idh2, hits give low values)?
The normalized growth was 0.995.

What about the normalized growth (S. cerevisiae deletion strains, locus YOR144C, strain elg1, hits give low values) of the same molecule?
Its normalized growth is 0.975.

What about the normalized growth (S. cerevisiae deletion strains, locus YOR184W, strain ser1, hits give low values) of the same molecule?
The normalized growth was 0.968.

What about the normalized growth (S. cerevisiae deletion strains, locus YOR231W, strain MKK1, hits give low values) of the same molecule?
Its normalized growth is 0.193 (active).

What about the normalized growth (S. cerevisiae deletion strains, locus YOR265W, strain rbl2, hits give low values) of the same molecule?
The normalized growth was 0.911 (active).

What about the normalized growth (S. cerevisiae deletion strains, locus YOR270C, strain vph1, hits give low values) of the same molecule?
Its normalized growth is 0.957.

And the normalized growth (S. cerevisiae deletion strains, locus YOR290C, strain snf2, hits give low values)?
Its normalized growth is 0.845 (active).

And the normalized growth (S. cerevisiae deletion strains, locus YOR316C, strain cot1, hits give low values)?
Its normalized growth is 0.984.

And the normalized growth (S. cerevisiae deletion strains, locus YPL051W, strain arl3, hits give low values)?
The normalized growth was 0.984.

What about the normalized growth (S. cerevisiae deletion strains, locus YPL078C, strain atp4, hits give low values) of the same molecule?
Its normalized growth is 0.947.

What about the normalized growth (S. cerevisiae deletion strains, locus YPL106C, strain sse1, hits give low values) of the same molecule?
Its normalized growth is 0.947.

And the normalized growth (S. cerevisiae deletion strains, locus YPL240C, strain hsp82, hits give low values)?
Its normalized growth is 0.957.

And the normalized growth (S. cerevisiae deletion strains, locus YPL256C, strain CLN2, hits give low values)?
Its normalized growth is 0.227 (active).

What about the normalized growth (S. cerevisiae deletion strains, locus YPR119W, strain clb2, hits give low values) of the same molecule?
Its normalized growth is 0.989.

What about the normalized growth (S. cerevisiae deletion strains, locus YPR141C, strain kar3, hits give low values) of the same molecule?
Its normalized growth is 0.345 (active).

And the normalized growth (S. cerevisiae deletion strains, locus YPR163C, strain tif3, hits give low values)?
Its normalized growth is 0.985.

And the normalized growth (S. cerevisiae deletion strains, locus YPR167C, strain met16, hits give low values)?
Its normalized growth is 0.975.

And the normalized growth (S. cerevisiae deletion strains, strain wtn01, hits give low values)?
The normalized growth was 0.97.

And the normalized growth (S. cerevisiae strains, strain wild type, hits give low values)?
Its normalized growth is 0.973.
